Assay results: PubChem BioAssay (NCI)
The panel holds about 83,000 compounds, 20% with a hit somewhere; the sample as a whole holds those more often.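 Values shown are percent growth following 48 h exposure of cells in 96-well plates to a single concentration of compound; below 10 was considered active.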 Unmarked numbers belong to inactive results. Activity calls are given as the source filed them.

How the values were obtained:
Assay in all cases: NCI-60 one-dose screen, 48 h (100 = growth as untreated, 0 = no growth, -100 = all killed)
SR leukemia = details: 10 µM unless noted
RPMI-8226 leukemia = details: 10 µM
OVCAR-8 ovarian = details: 10 µM unless noted
OVCAR-5 ovarian = details: 10 µM unless noted
OVCAR-4 ovarian = details: 10 µM unless noted
SK-OV-3 ovarian = details: 10 µM
IGROV1 ovarian = details: 10 µM unless noted
OVCAR-3 ovarian = details: 10 µM unless noted
HS 578T breast = details: 10 µM unless noted
NCI/ADR-RES ovarian = details: 10 µM unless noted
T-47D breast = details: 10 µM
BT-549 breast = details: 10 µM unless noted
MDA-MB-435 melanoma = details: 10 µM unless noted
SW-620 colon = details: 10 µM unless noted
MCF7 breast = details: 10 µM unless noted
HCT-116 colon = details: 10 µM unless noted
HCC-2998 colon = details: 10 µM unless noted
KM12 colon = details: 10 µM unless noted

Compound	growth (SR leukemia)	growth (RPMI-8226 leukemia)	growth (OVCAR-8 ovarian)	growth (OVCAR-5 ovarian)	growth (OVCAR-4 ovarian)	growth (SK-OV-3 ovarian)	growth (IGROV1 ovarian)	growth (OVCAR-3 ovarian)	growth (HS 578T breast)	growth (NCI/ADR-RES ovarian)	growth (T-47D breast)	growth (BT-549 breast)	growth (MDA-MB-435 melanoma)	growth (SW-620 colon)	growth (MCF7 breast)	growth (HCT-116 colon)	growth (HCC-2998 colon)	growth (KM12 colon)
C=CC(=O)N1CC2(CC(n3nc(-c4ccc(Oc5ccccc5)cc4)c4c(N)ncnc43)C2)C1	31.5%	41%	28.7%	54.8%	27.4%	5.31% (active)	10.7%	30.9%	-11.6% (active)	41.6%	36.4%	29.9%	30.4%	78.8%	26.5%	45.4%	64.9%	48.9%
Cc1ccc(C)c2c1sc1nc3nc4sc5ccccc5n4c(=N)c3c(=O)n12	78.5%	89.4%	116%	91.3%	88%	92.5%	64.3%	89.4%	94.8%	97.6%	78.9%	115%	121%	108%	51.1%	91.6%	94.6%	101%
CC(=O)OCC1OC([S-])C(OC(C)=O)C(OC(C)=O)C1OC(C)=O.[Au+].c1ccc(CN2[CH-]N(Cc3ccccc3)C(c3ccccc3)=C2c2ccccc2)cc1	-8.38% [4.75 µM] (active)																	
C[C@@H](Oc1cc(-c2cnn(C3CC4(CCNCC4)C3)c2)cnc1N)c1c(F)ccc(Cl)c1Cl	-29.2% (active)	-40.1% (active)	39.8%	27.8%	40.7%	62.6%	47.7%	44.4%	25.6%	61.5%	-27.9% (active)	58.6%	-70.4% (active)	-46% (active)	-34.6% (active)	-22.5% (active)	6.25% (active)	
COc1cc(C(=O)/C=C/c2c(-c3cccs3)nc3sccn23)cc(OC)c1OC	10.3%	-0.804% (active)	0.926% (active)	0.426% (active)	-2.2% (active)	-2.52% (active)	5.57% (active)	-19.1% (active)	-9.28% (active)	-29.7% (active)	-1.93% (active)	5.79% (active)	2.16% (active)	8.66% (active)	11%	-14.3% (active)	-11.9% (active)	-27.2% (active)
CC(C)(C)[Si](C)(C)OC1[C@@H](CNC(=O)NC(=O)CCl)O[C@@H](n2cnc3c(N)ncnc32)[C@H]1O[Si](C)(C)C(C)(C)C (some centres undefined)	-58.2% (active)	-43% (active)	-47.7% (active)	-37.5% (active)	-54.7% (active)	92%	-61.8% (active)	-91.5% (active)	-16.9% (active)	-30.4% (active)	13.5%	-70.6% (active)	-90% (active)	-82% (active)	-75.5% (active)	-87.7% (active)	-69.5% (active)	-82.4% (active)
COc1ccc(-c2c3c(N)c4c(nc3nc3c2c(C)nn3-c2ccccc2)CCCC4)cc1	-25.8% (active)	-37.5% (active)	83.1%	90.1%	45.1%	103%	90.1%	88.8%	92.5%	86.6%	84%	106%	77.5%	68.2%	58.5%	31.8%	100%	89.6%
Cc1nc2cc(Nc3nc(Nc4ccc(F)cc4)nc(-c4cccs4)n3)ccc2n1Cc1ccccc1	18%	-0.339% (active)	37%	92%	51%	95.1%	48.3%	66.7%	50.3%	57.3%	23.3%	69.5%	43.8%	68.1%	32.9%	24.2%	72.1%	25.2%
COc1ccc(NC(=O)c2ccc3c(c2)nc(-c2ccc(Cl)cc2)n3-c2cc(C(C)(C)C)[nH]n2)cc1	79.7%	90.2%	89.3%	100%	72.7%	114%	88.7%	94.5%	62%	80.1%	74.5%	81.3%	88.9%	104%	83%	80.7%	112%	84%
